Compound activity (PubChem)
PHOSPHO1 inh = inhibitors of human PHOSPHO1 phosphatase; Q8TCT1; recombinant PHOSPHO1, absorbance phosphatase assay; inhibition, % at 13.3 µM; 290,000 tested, 1.1% active; in the data active = inhibition above about 60%
APOBEC3G inh = inhibitors of human APOBEC3G DNA deaminase; Q9HC16; recombinant A3G, ssDNA deamination FAM/TAMRA fluorescence; inhibition, % at 20 µM; 330,000 tested, 0.28% active;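 active = inhibition of at least 40% at 20 µM, with no more than 30% in the related APOBEC3A deaminase screen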;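 note: plate controls were DMSO wells with A3G for no effect and wells lacking A3G enzyme for full effect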
A3A deaminase = human APOBEC3A DNA deaminase inhibition; inhibition, % at 20 µM; P31941; AID 493011; 330,000 tested, 0.41% active; recombinant A3A, FAM/TAMRA ssDNA deamination fluorescence;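 active = at least 40% inhibition at 20 µM here, with at most 30% in a related deaminase screen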;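 note: plate controls were A3A with DMSO for no effect and wells lacking A3A enzyme for full effect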
Target sequence (P31941 whole entry, looked up): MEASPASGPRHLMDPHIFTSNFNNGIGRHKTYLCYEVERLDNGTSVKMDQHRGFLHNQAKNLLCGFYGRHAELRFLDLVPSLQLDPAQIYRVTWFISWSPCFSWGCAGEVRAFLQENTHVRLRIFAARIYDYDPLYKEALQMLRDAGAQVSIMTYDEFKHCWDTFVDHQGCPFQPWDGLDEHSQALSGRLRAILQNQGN
rCAG RNA binder = molecules binding r(CAG) RNA repeats; r(CAG) RNA repeat, TO-PRO-1 dye displacement fluorescence; 370,000 tested, 1.3% active; inhibition, % at 3 µM;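 active = inhibition above the plate cutoff, the mean of all test compounds on that plate plus 3 SD, cut at about 35% in these data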;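 note: 0% = DMSO alone and 100% = 100 µM mitoxantrone as full dye displacement; higher means more dye released from RNA so lower well fluorescence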
ALR inh = blocks human ALR sulfhydryl oxidase activity. P55789. 290,000 tested, 3.8% active. inhibition, % (concentration not given with the values). purified ALR, DTT oxidation, H2O2 HRP-luminol luminescence. AID 485317;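 active = mean replicate inhibition above about 79%, with every replicate also reaching it, limit read from the data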
Target sequence (P55789 whole entry, looked up): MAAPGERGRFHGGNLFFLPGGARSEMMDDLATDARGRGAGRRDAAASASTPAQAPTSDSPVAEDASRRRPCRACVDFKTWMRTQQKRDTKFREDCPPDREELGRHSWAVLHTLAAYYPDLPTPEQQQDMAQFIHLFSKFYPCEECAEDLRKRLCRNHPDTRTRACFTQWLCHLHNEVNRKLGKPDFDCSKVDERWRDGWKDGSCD
aDG glyco act = increases alpha dystroglycan glycosylation | 360,000 tested, 0.22% active | Pro5-aDG cells, alpha-DG glycosylation AlphaScreen (IIH6); 0% Pro5, 100% B10-LARGE cell signal | activation, % at 10 µM;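 active = activation of at least 8% versus controls, or a plate z-score of at least 8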;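 note: Pro5 are CHO cells carrying HIG-tagged alpha-DG that lacks glycosylation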
An asterisk follows results filed as active; x = no result shown. This is a sample that favours compounds with a hit; in the whole collection about 5.4% have one here.

SMILES	PHOSPHO1 inh	APOBEC3G inh	A3A deaminase	rCAG RNA binder	ALR inh	aDG glyco act
CC(=O)Nc1ccc(SCC(=O)Nc2cc(C)on2)cc1	4	-6	3	-1	99*	0
COc1ccc(S(=O)(=O)N2CCC(NC(=O)Nc3ccc(C)cc3)CC2)cc1	60*	0	0	2	25	0
COCCNC(=O)c1onc(CSc2ccc(C)c(C)c2)c1C(=O)O	7	4	2	9	90*	0
CC1=NC(=O)C(N=Nc2cccc(O)c2)N1c1ccccc1 (configuration not stated)	95*	17	28	9	5	0
COC(=O)c1cc(NCc2c(F)cccc2Cl)ccc1N1CCOCC1	21	0	3	-5	99*	0
CC1(C(=O)NS(=O)(=O)c2ccccc2Cl)CCN1C(=O)C1(c2ccc(Cl)cc2)CCC1 (configuration not stated)	x	x	x	47*	x	0
Cc1cc(C)n(-c2cc(O)c(-n3nc(C)cc3C)cc2O)n1	37	-2	0	-3	89*	0
COCOc1cccc(CN2CCC2(C)C(=O)Nc2cc(OC)ccc2OC)c1 (configuration not stated)	x	x	x	2	x	0
CCOc1cc2[nH]c(=S)n(CCOC)c(=O)c2cc1OCC	17	-2	1	-4	2	0
CC(=O)Nc1cccc(-c2ccnc3c2CC(C)(C(=O)Nc2cccc(Oc4ccccc4)c2)O3)c1 (configuration not stated)	x	x	x	12	x	0
Cc1ccc(SCc2noc(C(=O)NC(C)C)c2C(=O)O)cc1C	37	-6	-1	14	96*	0
COc1ccc(/C=N/c2oc(-c3ccccc3)cc2C#N)cc1	28	0	-3	-5	97*	0
CCN(CC)C(=O)CSC1=C(C#N)C(c2cccs2)C=C(C)N1 (configuration not stated)	94*	-2	-3	-7	-2	0
CCCn1nc(NS(=O)(=O)c2cccc3nonc23)c2cc3ccccc3nc21	28	-6	-8	32	99*	0
CC(C)n1nnnc1C1(C)CCSCC(=O)N1Cc1cccc(C(F)(F)F)c1 (configuration not stated)	x	x	x	3	x	x
O=C(Nc1ccc(F)cc1)OCc1cn(Cc2cccc(C(F)(F)F)c2)nn1	x	x	x	-2	x	x
COCCN(CCOC)C(=O)c1ccc(CSc2nc3ccccc3s2)cc1	33	-1	-1	-8	92*	0
COc1cc(SC#N)ccc1N=Cc1c(C)[nH]n(-c2ccc(C)c(C)c2)c1=O	-32	-6	0	6	94*	0
O=C(c1ccc(Br)cn1)N1CCC(Oc2cccnc2)CC1	x	x	x	2	x	x
CC(=O)N1CCN(C(=S)NC(=O)c2c(-c3ccccc3Cl)noc2C)CC1	12	-2	1	4	95*	1
CC(C)NC(=O)c1cc(C2CCCCN2C(=O)OCCF)on1 (configuration not stated)	x	x	x	0	x	0
O=C(N/N=C/c1c[nH]c2ccccc12)c1cccc([N+](=O)[O-])c1	-7	-7	0	1	32	0
CN(c1ccccc1)S(=O)(=O)c1cccc(C(=O)NCCc2ccc(O)c(O)c2)c1	-31	2	5	16	93*	0
C[N+](C)(C)CCCCCC[N+](C)(C)C	x	-7	-1	3	4	0
Cc1nn(-c2ccccc2)c2[nH]c(=O)c(CNCCN3CCOCC3)cc12	-13	-3	-1	2	91*	0
SMILES	PHOSPHO1 inh	APOBEC3G inh	A3A deaminase	rCAG RNA binder	ALR inh	aDG glyco act
CCCOc1ccc(OCCSc2nnc(N)s2)cc1	-1	1	5	1	38	x
CCOC(=O)C1(C)/C(=N/Nc2ccccc2)C(=O)C(=O)N1c1ccccc1 (configuration not stated)	99*	22	-4	11	66	0
COc1cccc(/C=N/c2oc(-c3ccccc3)cc2C#N)c1O	33	1	1	1	86*	0
CCOC(=O)/C(=N\Nc1cc(Cl)ccc1Cl)N1CC(C)OC(C)C1 (configuration not stated)	30	0	-2	-3	-8	0
O=C(N/C(=C\c1ccccc1)C(=O)N1CCOCC1)c1ccccc1Cl	63*	8	1	-8	2	0
COC(=O)c1c(SCC(=O)Nc2ccc(C)cc2)nc(=O)[nH]c1C	-15	-5	-3	6	53	0
c1ccc(N2CCOCCOCCOCCOCCOCC2)cc1	41	-2	2	-5	96*	0
C/C(=N/NC(=O)c1ccoc1C)c1cccs1	x	x	x	0	x	x
COc1ccc(C2CC(=O)C(c3ccc4ccccc4c3)=CN2Cc2ccccc2)cc1 (configuration not stated)	x	x	x	7	x	x
COc1ccc2nc(NCCO)[nH]c2c1	11	-6	-4	-1	x	0
CCC(=O)N=c1sc2cc(F)cc(F)c2n1C	x	-5	1	0	-1	0
CCc1ccc(-c2cn3c(n2)SCC3)cc1	-25	0	1	9	-2	1
O=[N+]([O-])c1ccc2[nH]c3c(c2c1)CCCC3	1	-4	-3	5	98*	1
O=C1c2ccccc2NC(c2ccc(O)cc2)N1/N=C/c1ccc(O)cc1 (configuration not stated)	-10	-7	-4	1	99*	0
CCOC(=S)SCC(=O)Nc1ncc(C)s1	20	13	9	1	99*	0
COc1ccc(N2C(=O)CC(Sc3nc4ccccc4s3)C2=O)cc1OC (configuration not stated)	8	-3	-4	1	97*	1
C=CCn1c(SCC(=O)Nc2ccccc2-c2ccccc2)nnc1-c1ccc(Cl)cc1	x	x	x	5	x	x
COc1cnc(-c2ccccn2)nc1Oc1ccccc1Cl	22	-6	1	-1	98*	0
CCOC(=O)[C@]12CCCCC/C=C\1N(Cc1ccc(OC)cc1)C(=O)[C@H]2CC(=O)N1CCSCC1	x	x	x	4	x	x
NC(=O)c1ccc(N2CCN(c3ccc(O)cc3)CC2)c([N+](=O)[O-])c1	-10	25	1	5	99*	0
Cc1ccc2nc(SCC(=O)Nc3cccnc3Cl)[nH]c2c1	x	-3	-2	4	88*	0
